# Measured values taken from ChEMBL document CHEMBL3988442, “University of Dundee, Small-Polar-MMV Screening Library” (2021).
# About 960 (1.5%) of roughly 66,000 compounds showed an effect of 50% or more. For the sample, strong results were picked, then their nearest neighbours and some compounds at random.
# Test system: Trypanosoma brucei
# Assay: Trypanosoma brucei 72 hour study
# Format: functional, organism-based
# Design: scale not given: in the data most compounds retested in dose-response had high values
smiles,measurement,setting,value
Cc1nc(CN2C(=O)C[C@@H]3[C@@H]2CCN3S(C)(=O)=O)cs1,Percent Effect,"30 µM, 30.03 µM",-13.69%
CCOC(=O)C1(CCOC)CCN(Cc2nccn2CC)CC1,Percent Effect,"30.3 µM, […]",-0.1521%
CN1CCCC[C@@H]2[C@H]1[C@@H](c1ccccc1)CCN2S(=O)(=O)N1CCCC1,Percent Effect,"30.3 µM, […]",98.76%
Cc1nc(CN2CCCC3(CCN(c4cnn(C)c4)C3=O)C2)cs1.O=C(O)C(F)(F)F (centres undefined),Percent Effect,"30.3 µM, […]",-9.884%
COC(=O)CCNC(=O)c1cnc(Cc2ccc(F)cc2)s1,Percent Effect,"30 µM, 30.03 µM",3.867%
CC(C)c1ncc2c(n1)CN(Cc1cccc3c1OCCO3)CC2,Percent Effect,"30 µM, 30.03 µM",65.77%
N#Cc1c2n(c3c(=O)[nH]cnc13)CCCC2,Percent Effect,"30 µM, 30.03 µM",-59.85%
O=C(NCC1CC1)[C@@H]1CC[C@@H]2[C@@H](CCN2Cc2ccco2)O1.O=C(O)C(F)(F)F,Percent Effect,"30.3 µM, […]",-31.37%
CC(C)CCNC(=O)c1csc(NC2CC2)n1,Percent Effect,"30 µM, 30.03 µM",55.59%
COCC(C)NCc1nc(-c2ccc(C)cc2)c(-c2ccccn2)[nH]1 (centres undefined),Percent Effect,"30 µM, 30.03 µM",72.12%
CN(Cc1cccnc1)C1CC2(CCN(c3ccccn3)CC2)C1.O=C(O)C(F)(F)F.O=C(O)C(F)(F)F.O=C(O)C(F)(F)F,Percent Effect,"30 µM, 30.03 µM",54.5%
Cc1cc(C2NC(=O)CN2Cc2ccc(Br)cc2)cc(C)c1O (centres undefined),Percent Effect,"30 µM, 30.03 µM",94.42%
CCCc1nnc(NCCc2noc(C3CCC3)n2)o1,Percent Effect,"30 µM, 30.03 µM",-16.87%
CN(C)[C@@H]1CCN(C(=O)NC2CCCC2)[C@H]1Cc1cnn(C)c1.O=C(O)C(F)(F)F,Percent Effect,"30 µM, 30.03 µM",-1.718%
CC(NC(=O)Nc1nccs1)C(=O)NC1CCCC1 (centres undefined),Percent Effect,"30 µM, 30.03 µM",-0.2762%
Fc1cccc(-c2nccnc2C2CCCNC2)c1 (centres undefined),Percent Effect,"30.3 µM, […]",-21.91%
Cc1ccc(-c2ccccc2CC2CNCCNC2=O)c(C)c1.Cl (centres undefined),Percent Effect,"30.3 µM, […]",25.6%
C1CC(N2Cc3nnn(CC4CC4)c3C(COCC3CC3)C2)C1.O=C(O)C(F)(F)F (centres undefined),Percent Effect,"30.3 µM, […]",-49.13%
CC1=N[C@@]2(CC[C@@H]3CN(Cc4ccccc4)C[C@@H]32)C(=O)N1CC1CC1.O=C(O)C(F)(F)F,Percent Effect,"30.3 µM, […]",-40.35%
O=C(NCCCn1ccccc1=O)c1cnc(-c2ccsc2)s1,Percent Effect,"30 µM, 30.03 µM",22.57%
COc1ccnc(NC(=O)c2cscn2)c1,Percent Effect,"30 µM, 30.03 µM",7.926%
CCOc1cc([C@H]2N[C@@H](c3nc(C)cs3)Cc3ccsc32)ccc1OC,Percent Effect,"30.3 µM, […]",85.49%
Cc1ccc(O[C@@H]2C[C@H]3CN(C(=O)c4cccnc4)CCN3C2)cc1.O=C(O)C(F)(F)F.O=C(O)C(F)(F)F,Percent Effect,"30 µM, 30.03 µM",12.8%
O=C(NCc1ccccc1-n1cccn1)C1CC2(CCNCC2)CN1 (centres undefined),Percent Effect,"30 µM, 30.03 µM",40.65%
COCCNC(=O)c1cc2c(s1)CCN2C(=O)c1ccccc1,Percent Effect,"30 µM, 30.03 µM",61.44%
CC1=N[C@@]2(CC[C@@H]3CN(Cc4ccccc4F)C[C@@H]32)C(=O)N1CC1CC1.O=C(O)C(F)(F)F,Percent Effect,"30 µM, 30.03 µM",55.44%
O=C(Cc1ccccc1F)N1CCCCC1c1ccn2ccnc2n1 (centres undefined),Percent Effect,"30.3 µM, […]",-17.08%
COc1ccc(C2Nc3cc(Cl)ccc3C3=NCCN32)cc1OC (centres undefined),Percent Effect,"30 µM, 30.03 µM",25.02%
O=C(COc1ccccc1F)N1CCCCC1c1ccn2ccnc2n1 (centres undefined),Percent Effect,"30.3 µM, […]",-11.94%
CC(C)N1CCO[C@@H]2CN(C(=O)Cc3cccs3)CC[C@@H]2C1.O=C(O)C(F)(F)F,Percent Effect,"30.3 µM, […]",-84.63%
CCOCc1cnc2n1CCN(C(=O)c1ccoc1C)C2C (centres undefined),Percent Effect,"30.3 µM, […]",-34.9%
COc1ccc(C)cc1CN(Cc1nc(C)c(C)o1)C1CCN(C)C1 (centres undefined),Percent Effect,"30 µM, 30.03 µM",82.74%
COCC(=O)N1CCC2(CC1)CN(c1ncccn1)CCO2,Percent Effect,"30.3 µM, […]",-22.4%
CN1C(=O)CC[C@@H]2[C@H]1CCN2S(=O)(=O)Cc1ccccc1,Percent Effect,"30 µM, 30.03 µM",-49.38%
Cc1cccc(CN(Cc2cccnc2)C2CC(C)(C)NC(C)(C)C2)n1.O=C(O)CC(O)(CC(=O)O)C(=O)O,Percent Effect,"30.3 µM, […]",-21.3%
Cn1cc(CN2C[C@@H]3COC[C@H](C(=O)Nc4cccnc4)[C@@H]3C2)cn1.O=C(O)C(F)(F)F.O=C(O)C(F)(F)F,Percent Effect,"30 µM, 30.03 µM",-8.066%
CCNC(=O)CCc1c(C)nc2cc(O)nn2c1C,Percent Effect,"30 µM, 30.03 µM",30.72%
Cc1c(C)n(Cc2ccccn2)c2nc3c(c(N)c12)CCCC3,Percent Effect,"30 µM, 30.03 µM",14.96%
CC(C)Cn1cncc1-c1nc2c([nH]1)CCCNC2=O,Percent Effect,"30 µM, 30.03 µM",-24.09%
Cc1ncsc1CN1C[C@@H]2COC[C@]2(C(=O)NCC2CC2)C1.O=C(O)C(F)(F)F,Percent Effect,"30 µM, 30.03 µM",-10.84%
CCCc1cc(=O)[nH]c(-n2nc(-c3cccs3)cc2N)n1,Percent Effect,"30 µM, 30.03 µM",-29.48%
COc1cc(CNC(=O)NCc2c(C)cc(C)[nH]c2=O)ccc1C,Percent Effect,"30 µM, 30.03 µM",17.33%
Cc1sc(CN)nc1-c1ccc(Cl)cc1.Cl,Percent Effect,"30 µM, 30.03 µM",-33.68%
O=C(NCCCNc1ccc(C(F)(F)F)cn1)c1ccc(F)cc1,Percent Effect,10 µM,-67.47%
Cc1nc(CCN2CCC(Oc3ccccc3F)CC2)c(C)s1,Percent Effect,"30.3 µM, […]",14.09%
Cc1nc(C)c(CCN2CCC(Oc3ccccc3F)CC2)s1,Percent Effect,"30.3 µM, […]",55.32%
Cc1nc(CCN2CCC(Oc3ccccc3F)CC2)cs1,Percent Effect,"30.3 µM, […]",-2.649%
O=C(O)C(F)(F)F.O=C(O)C(F)(F)F.O=C1NC2(CCN(Cc3ccsc3)CC2)CC1c1ccncc1 (centres undefined),Percent Effect,"30 µM, 30.03 µM",34.47%
CC(C)n1c(=O)nc2n1C(=O)N(c1ccc(F)cc1)C2,Percent Effect,"30 µM, 30.03 µM",24.9%
COc1cc(Cl)cc(CN2CCCC(N3CCCC3)C2)c1OC (centres undefined),Percent Effect,"30 µM, 30.03 µM",-17.8%
c1sc(C2CCCC2)nc1CN1CCn2c(nnc2C2CC2)C1,Percent Effect,"30 µM, 30.03 µM",-23.12%
c1sc(C2CCCCC2)nc1CN1CCn2c(nnc2C2CC2)C1,Percent Effect,"30.3 µM, […]",99.05%
c1cnc(-c2nc(CN3CCn4c(nnc4C4CC4)C3)cs2)nc1,Percent Effect,"30 µM, 30.03 µM",1.717%
Cc1csc(C(=O)N2CCCC(c3[nH]ncc3S(C)(=O)=O)C2)c1 (centres undefined),Percent Effect,"30.3 µM, […]",68.17%
Cc1ccsc1C(=O)N1CCCC(c2[nH]ncc2S(C)(=O)=O)C1 (centres undefined),Percent Effect,"30.3 µM, […]",-15.29%
Cc1ccc(C(=O)N2CCCC(c3[nH]ncc3S(C)(=O)=O)C2)s1 (centres undefined),Percent Effect,"30.3 µM, […]",-30.56%
COCCN1CCC2(CC1)CN(C(=O)c1cccs1)CCO2.O=C(O)C(F)(F)F,Percent Effect,"30.3 µM, […]",-16.53%
CN(C)CCO[C@H]1CN(C(=O)c2cccs2)[C@@H]2COC[C@H]12.O=C(O)C(F)(F)F,Percent Effect,"30 µM, 30.03 µM",4.197%
CC(Nc1nc2c(cnn2C)c(=O)[nH]1)c1ccc2c(c1)CCCC2 (centres undefined),Percent Effect,"30.3 µM, […]",35.38%
CC(Nc1nc2c(cnn2C)c(=O)[nH]1)c1ccccn1 (centres undefined),Percent Effect,"30.3 µM, […]",-31.46%
CC(C)Sc1ccc(C(C)Nc2nc3c(cnn3C)c(=O)[nH]2)cc1 (centres undefined),Percent Effect,"30.3 µM, […]",62.45%
CC(Nc1nc2c(cnn2C)c(=O)[nH]1)c1ccc(F)cc1 (centres undefined),Percent Effect,"30.3 µM, […]",-23.37%
CCC(=O)Nc1ccc(C(C)Nc2nc3c(cnn3C)c(=O)[nH]2)cc1 (centres undefined),Percent Effect,"30.3 µM, […]",99.39%
Cc1ccc(C(C)N(C)Cc2nc3c(cnn3C)c(=O)[nH]2)cc1 (centres undefined),Percent Effect,"30 µM, 30.03 µM",18.7%
